Molecules are shown by their SMILES. Screen size: about 310,000 compounds; about 14,000 (4.5%) showed an effect of 50% or more. The effect is printed as a negative number. This is one part of a sample in which strong results are shown more often than they occur.
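Also: peak tail current of the secondary pulse compared with the same well before compound.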

The target in this test is human ether-à-go-go-related gene (hERG) potassium channel (human, UniProt Q12809). Kind of test: primary screen, population patch clamp on CHO cells stably expressing hERG; higher = less effect of the substance.
Sequence of human ether-à-go-go-related gene (hERG) potassium channel (Q12809 whole entry, looked up): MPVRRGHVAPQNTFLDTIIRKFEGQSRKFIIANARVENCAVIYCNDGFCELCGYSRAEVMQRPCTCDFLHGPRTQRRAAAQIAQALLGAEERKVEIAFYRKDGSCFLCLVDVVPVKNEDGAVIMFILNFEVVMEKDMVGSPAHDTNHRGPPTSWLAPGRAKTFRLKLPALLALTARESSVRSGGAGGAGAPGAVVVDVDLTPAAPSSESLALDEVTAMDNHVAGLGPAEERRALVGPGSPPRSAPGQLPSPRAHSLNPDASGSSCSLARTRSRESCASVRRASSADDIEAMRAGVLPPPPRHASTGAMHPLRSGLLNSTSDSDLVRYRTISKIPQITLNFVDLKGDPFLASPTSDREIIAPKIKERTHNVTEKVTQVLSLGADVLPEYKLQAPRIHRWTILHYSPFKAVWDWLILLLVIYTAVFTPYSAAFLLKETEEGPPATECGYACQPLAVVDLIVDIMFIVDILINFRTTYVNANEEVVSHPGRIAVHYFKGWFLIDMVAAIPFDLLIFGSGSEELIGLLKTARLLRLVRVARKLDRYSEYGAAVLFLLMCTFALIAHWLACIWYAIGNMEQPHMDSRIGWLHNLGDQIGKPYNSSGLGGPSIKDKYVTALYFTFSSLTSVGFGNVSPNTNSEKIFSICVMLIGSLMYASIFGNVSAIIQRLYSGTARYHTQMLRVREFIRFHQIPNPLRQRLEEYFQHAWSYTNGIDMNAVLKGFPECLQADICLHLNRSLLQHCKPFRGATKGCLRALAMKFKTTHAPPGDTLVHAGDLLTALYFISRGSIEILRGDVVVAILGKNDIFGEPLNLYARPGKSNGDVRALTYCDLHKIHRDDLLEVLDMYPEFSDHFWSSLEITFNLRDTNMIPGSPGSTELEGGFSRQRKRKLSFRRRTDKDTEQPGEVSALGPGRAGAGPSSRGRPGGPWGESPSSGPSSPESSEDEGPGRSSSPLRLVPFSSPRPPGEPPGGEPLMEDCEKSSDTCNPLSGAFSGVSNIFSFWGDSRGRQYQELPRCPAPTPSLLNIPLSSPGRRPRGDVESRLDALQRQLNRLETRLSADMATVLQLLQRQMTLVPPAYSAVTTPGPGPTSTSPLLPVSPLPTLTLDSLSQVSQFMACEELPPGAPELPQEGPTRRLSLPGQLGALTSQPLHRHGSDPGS
Consider `COCOc1cc(O)c(C(=O)/C=C/c2ccccc2)c(OCOC)c1`, for which the “hERG current change (%, negative = inhibition) at 10uM” value was 4.67%.
Consider `Cc1nc(SCC(=O)N2CCCCC2)c2c(C)c(C)sc2n1`, for which the “hERG current change (%, negative = inhibition) at 10uM” value amounted to -11.7%.
As for `Cc1ccc2nc(/C(C#N)=C/c3ccc(O)c(O)c3)[nH]c2c1`, the “hERG current change (%, negative = inhibition) at 10uM” value is 7.82%.
Next, `O=c1c2ccccc2cnn1Cc1n[nH]c(=S)n1-c1ccc(Cl)cc1`: 14.5%; `CC(C)N1CCC(N2CCN(CCCn3cccn3)CC2CCO)CC1` (stereo not shown): -28%.
For `O=C(CCCn1cnc([N+](=O)[O-])n1)Nc1cccc(O)c1`, the “hERG current change (%, negative = inhibition) at 10uM” value was 9.95%.
Consider `O=C(CCN1CCN(c2ccccc2)CC1)N/N=C/c1ccc([N+](=O)[O-])o1`, for which the “hERG current change (%, negative = inhibition) at 10uM” value is reported as -73.4%.
As for `Clc1ccc(OCCCN2CCCC2)cc1Cl.O=C(O)C(=O)O`, the “hERG current change (%, negative = inhibition) at 10uM” value is -67.7%.
Consider `Cc1ccc(C(=O)NC(C)c2ccccc2)cc1Br` (stereo not shown), for which the “hERG current change (%, negative = inhibition) at 10uM” value is listed as -11.8%.
Consider `COc1cc2ccccc2cc1C(=O)N(CCN(C)C)c1nc2c(F)cc(F)cc2s1.Cl`, for which the “hERG current change (%, negative = inhibition) at 10uM” value is listed as -10.1%.
As for `Cc1cccc(OC(C)C(=O)N(Cc2cccs2)C2CCS(=O)(=O)C2)c1C` (stereo not shown), the “hERG current change (%, negative = inhibition) at 10uM” value was -14.8%.
Turning to `O=c1[nH]c(O)c(/C=C2\C=Nc3ccccc32)[nH]1`, the “hERG current change (%, negative = inhibition) at 10uM” value was found to be 20.9%.
As for `Cc1cc(C)n2nc(C(=O)OCC(=O)N3CC(C)CC(C)C3)nc2n1` (stereo not shown), the “hERG current change (%, negative = inhibition) at 10uM” value is on record as 15.4%.
With `CCN(CC)CCOC(=O)c1ccc(Cl)cc1.Cl` the figure was -42.7%; with `COc1ccc(C(OCC(O)CN(C)C2CCCCC2)c2ccc(OC)cc2)cc1` (stereo not shown), -69.8%.
For `COCCNC(=O)CSc1nc2ccccc2c(=O)n1CC1CCCO1` (stereo not shown), the “hERG current change (%, negative = inhibition) at 10uM” value amounted to -11.9%.
Turning to `O=C(COc1ccc(F)cc1)N(Cc1cccs1)C1CCS(=O)(=O)C1` (stereo not shown), the “hERG current change (%, negative = inhibition) at 10uM” value amounted to -33.4%.
With `COCCN(C(=O)CSc1nnc(-c2ccccc2C)n1C)c1c(N)n(Cc2ccccc2)c(=O)[nH]c1=O`, the “hERG current change (%, negative = inhibition) at 10uM” value was determined as 38.4%.
Take `O=C(c1cc(COc2ccc(F)cc2Cl)on1)N1CCCC(OCc2cccnc2)C1` (stereo not shown): the “hERG current change (%, negative = inhibition) at 10uM” value is reported as -53.5%.
Consider `Cc1cc(=O)[nH]c(SCc2nc3ncccn3c2Br)n1`, for which the “hERG current change (%, negative = inhibition) at 10uM” value is on record as 14.6%.
`Cc1ccc2c(c1)C1CN(C)CCC1N2S(=O)(=O)c1ccc(Oc2ccc([N+](=O)[O-])cc2)cc1` (stereo not shown): the “hERG current change (%, negative = inhibition) at 10uM” value is -21.3%.
Take `CC(=O)Nc1ccc(OCC(O)CN2CCN(c3cc(Cl)ccc3C)CC2)cc1` (stereo not shown): the “hERG current change (%, negative = inhibition) at 10uM” value is recorded as -30.8%.
Turning to `CCOC(=O)c1cc2c(=O)n3ccccc3nc2n(CC2CCCO2)c1=NC(=O)/C=C/c1ccccc1` (stereo not shown), the “hERG current change (%, negative = inhibition) at 10uM” value is reported as -35.7%.
For the compound `NC(=O)c1ccc(Oc2ncc(C(F)(F)F)cc2Cl)cc1`, the “hERG current change (%, negative = inhibition) at 10uM” value is reported as -3.77%.
Turning to `CCC(c1nnnn1Cc1ccc(OC)cc1)N1CCN(C(=O)c2ccco2)CC1.Cl` (stereo not shown), the “hERG current change (%, negative = inhibition) at 10uM” value is on record as -55.5%.
With `COc1cc(C(=O)N/N=C(\C)Cn2nc([N+](=O)[O-])cc2C)ccc1O` the figure was -21.1%.
Regarding `CCOC(=O)c1cnc2ccc(OC)cc2c1Nc1ccc(N2CCN(C)CC2)cc1`, the “hERG current change (%, negative = inhibition) at 10uM” value is listed as -18.2%.
Consider `O=c1[nH]c(SCc2cccc(Cl)c2)nc2[nH]ncc12`, for which the “hERG current change (%, negative = inhibition) at 10uM” value is 12.6%.
`COc1ccc(CCn2c(C(C)C)nc3oc4ccccc4c(=O)c3c2=O)cc1`: the “hERG current change (%, negative = inhibition) at 10uM” value is reported as -75.3%.
Next, `CCOc1ncccc1C(=O)Nc1cccc(S(=O)(=O)NC2=NCCC2)c1`: -6.34%; `O=C(NC1CCCN(Cc2ccccc2F)C1)c1cccc(N2CCCC2=O)c1` (stereo not shown): 4.16%; `COc1cc(OC)cc(C(=O)NNC(=O)CCOc2ccccc2OC)c1`: 7.89%.
Turning to `C=CCn1c(=O)/c(=C/c2ccc(O)cc2)s/c1=C(/C#N)c1nnc2n1CCCCC2`, the “hERG current change (%, negative = inhibition) at 10uM” value is given as -16.6%.
With `Cc1nn(C2CCCCC2)c(N)c1-c1ccccc1` the figure was -3.53%; with `Cc1cc(C)c(C)c(OCCOCCNCc2ccccc2)c1.O=C(O)C(=O)O`, -54.2%; with `N#Cc1cccc(CN2CCC(=O)N([C@H](CO)c3ccccc3)CC2)c1`, -4.9%.
As to `Cc1c(Cl)cccc1NC(=S)N1CC2CC(C1)c1cccc(=O)n1C2` (stereo not shown), the “hERG current change (%, negative = inhibition) at 10uM” value is on record as -4.67%.
With `CN(C)S(=O)(=O)c1cccc(COC(=O)c2cc([N+](=O)[O-])ccc2N2CCOCC2)c1` the figure was -52.7%; with `CCOCCCNC(=O)Cc1ccc(-n2c(CC)nc3cccnc32)cc1`, -8.18%.
Turning to `COc1ccc([C@@H]2C[C@H]3CN(c4ccccc4)C(=O)[C@]34CCCN24)c(OC)c1OC`, the “hERG current change (%, negative = inhibition) at 10uM” value was -78.3%.
Next, `COCCCNc1nc2c(-c3cccc(C(F)(F)F)c3)nnn2c2ccccc12`: -1.31%; `CCc1nc(NCCO)c(C#N)c2c1CCCC2`: 13.4%; `CSCC(C)N1CCC(CCC(=O)NC2CC2)CC1` (stereo not shown): -18.1%.
Next, `CCOC(=O)C1CCN(C(=O)c2ccc(OCC(=O)Nc3ccc(OCC)cc3)c(OC)c2)CC1`: -19.5%; `COc1ccc(-c2nc3cc(C)ccn3c2NCC2CCCO2)cc1OC.Cl` (stereo not shown): -71.2%; `O=C(Nc1nnc(-c2ccco2)o1)c1ccc(Cl)s1`: 8.23%.
For `COc1cc(OC)cc(C(=O)NNC(=O)c2cc(S(=O)(=O)N3CCOCC3)ccc2F)c1`, the “hERG current change (%, negative = inhibition) at 10uM” value was determined as -1.89%.
`Cc1ccc(N2CC(C(=O)Nc3ccc(C)c(S(=O)(=O)N(C)C)c3)CC2=O)cc1` (stereo not shown): the “hERG current change (%, negative = inhibition) at 10uM” value amounted to -25.2%.
For the compound `COc1ccc(OCC(O)CNC(=O)c2ccccc2)cc1` (stereo not shown), the “hERG current change (%, negative = inhibition) at 10uM” value worked out at 9.92%.
Regarding `C=CCn1c(Cc2cccs2)nnc1SCC(=O)Nc1cc(OC)cc(OC)c1`, the “hERG current change (%, negative = inhibition) at 10uM” value is reported as -27.8%.
In the case of `O=C1N(c2ccc(Cl)cc2)C(c2ccc(Cl)cc2)N2CCCN12` (stereo not shown), the “hERG current change (%, negative = inhibition) at 10uM” value is -16.7%.
With `O=c1c2c3nc4ccccc4nc3n(/N=C/c3ccccn3)c2ncn1-c1ccccc1`, the “hERG current change (%, negative = inhibition) at 10uM” value was found to be 19.8%.
For `CCC(CC)C(=O)Nc1c(C(=O)N2CCN(c3ccccc3)CC2)oc2ccccc12`, the “hERG current change (%, negative = inhibition) at 10uM” value is 3.17%.
As for `COc1cc2c(cc1OC)C(c1ccccc1)N(C(=O)c1ccccc1)CC2` (stereo not shown), the “hERG current change (%, negative = inhibition) at 10uM” value is given as -13.1%.
With `COC(=O)c1ccc(OCC(O)CN2CCC(C)CC2)cc1` (stereo not shown) the figure was -15.3%.
Regarding `COc1ccc(CNC(=O)C2(CC3CC(c4ccccc4)=NO3)CCN(C(=O)C3CCCC3)CC2)cc1` (stereo not shown), the “hERG current change (%, negative = inhibition) at 10uM” value is -71.6%.
On to `CCN1CCN(c2ccc(S(=O)(=O)N3CCCCC3)cc2NC(=O)c2cccc(C)c2)CC1`, for which the “hERG current change (%, negative = inhibition) at 10uM” value turned out to be -37.4%.
As for `COCCCNc1nc(-c2ccc(Cl)cc2)nc2ccccc12`, the “hERG current change (%, negative = inhibition) at 10uM” value is on record as -1.64%.
As to `O=C(NNS(=O)(=O)c1ccc(F)cc1)c1ccc(O)cc1`, the “hERG current change (%, negative = inhibition) at 10uM” value is on record as 9.17%.
With `O=C(NNC(=O)c1ccccc1F)c1ccc(-n2cncn2)c([N+](=O)[O-])c1`, the “hERG current change (%, negative = inhibition) at 10uM” value is recorded as 7.74%.
In the case of `C=C(C)CN1CCN(S(=O)(=O)c2ccc(C)c(N(C)S(=O)(=O)c3ccc(C)cc3)c2C)CC1`, the “hERG current change (%, negative = inhibition) at 10uM” value is given as -2.33%.
As to `CSc1ncc(CN2CCCC(C(=O)Nc3ccc(-c4ccco4)cc3)C2)cn1` (stereo not shown), the “hERG current change (%, negative = inhibition) at 10uM” value was 11.1%.
With `CCCC1=Nc2cc(C(=O)NCCN3CCCC3)ccc2Sc2ccccc21` the figure was -21.2%; with `COC(=O)C(C)Sc1nc2c(c(=O)n1-c1ccccc1)SCC2` (stereo not shown), -6.49%.
As to `CC(=O)c1cc(F)ccc1OCC(=O)N1CCN(c2ccc(F)cc2)CC1`, the “hERG current change (%, negative = inhibition) at 10uM” value was -58.2%.
`COc1ccc(Cl)cc1C(=O)NC(=S)Nc1ccccc1N1CCOCC1`: the “hERG current change (%, negative = inhibition) at 10uM” value is listed as 10.2%.
Next, `CN(CC(=O)Nc1c(Cl)cccc1Cl)C(=O)c1ccc(-n2cncn2)c([N+](=O)[O-])c1`: 5.71%; `CCCCNc1nc(-c2ccccc2)nc(-n2ccnc2)n1`: 12.2%.
Regarding `Fc1ccc(-c2cc(C(F)(F)F)nc(NCc3cccs3)n2)cc1`, the “hERG current change (%, negative = inhibition) at 10uM” value was 14.4%.
Next, `CCCc1cc(=O)oc2c(CN(CC)CC)c(O)c(Cl)cc12`: -39.8%.
`CN(C)S(=O)(=O)c1ccc(N2CCCC2)c(C(=O)NNC(=O)c2ccc(F)cc2)c1`: the “hERG current change (%, negative = inhibition) at 10uM” value is listed as 15.5%.
With `CCOc1cc(CNCCO)cc(Br)c1OCc1ccc(Cl)cc1.Cl`, the “hERG current change (%, negative = inhibition) at 10uM” value was -16.5%.
With `O=C(Cc1ccccc1)NCc1ccc2c(c1)OCO2`, the “hERG current change (%, negative = inhibition) at 10uM” value is listed as 3.22%.
Consider `CCOC(=O)CNC(=O)CSc1nnc(-c2cccc(C)c2)n1-c1ccc(OC)cc1`, for which the “hERG current change (%, negative = inhibition) at 10uM” value is reported as -62%.
Consider `CN(C/C=C/c1ccccc1[N+](=O)[O-])Cc1ccccc1`, for which the “hERG current change (%, negative = inhibition) at 10uM” value is given as -46%.
For `O=C(COc1ccc2c3c(c(=O)oc2c1)CCC3)NC(Cc1ccc(Cl)cc1)C(=O)O` (stereo not shown), the “hERG current change (%, negative = inhibition) at 10uM” value is given as 3.55%.
With `COc1cc(C(=O)NCc2nnc(SCC(=O)N3CCOCC3)o2)cc(OC)c1OC` the figure was 17.2%; with `CC(=O)N(CN1C(=O)C2CC=CCC2C1=O)c1cccc(Cl)c1` (stereo not shown), -5.31%.
On to `CCO[C@H]1OC(C(=O)N2CCN(Cc3ccccc3)CC2)=C[C@@H](c2cn(C(C)=O)c3ccccc23)[C@@H]1CCCO`, for which the “hERG current change (%, negative = inhibition) at 10uM” value is reported as -54%.
As for `COc1ccc(F)cc1C(=O)C1CCCN(C(=O)c2ocnc2C)C1` (stereo not shown), the “hERG current change (%, negative = inhibition) at 10uM” value is given as -10.1%.
Next, `COc1ccc(Cn2c(C)nc3c(c(=O)c4ccccc4n3C)c2=O)cc1`: -44.5%; `CC1(C)O[C@H]2CC(=O)OC[C@]23[C@H]2CC[C@@]4(C)[C@H](c5ccoc5)OC(=O)[C@H]5O[C@]54[C@]2(C)[C@@H](O)C[C@@H]13`: 17.1%; `CCOC(=O)N1CCN(c2ccc(O)cc2)CC1`: 15.6%.
On to `CCOC(=O)C1CCN(C(=O)Cc2ccc(C)cc2)CC1`, for which the “hERG current change (%, negative = inhibition) at 10uM” value is listed as -1.62%.
For the compound `Cn1c(=O)c(C(=O)CN2CCCCCC2)c(N)n(Cc2ccccc2)c1=O`, the “hERG current change (%, negative = inhibition) at 10uM” value amounted to -13.5%.
For the compound `C=CCn1c(SCC(=O)NC2CC2)nc2sc(CC)cc2c1=O`, the “hERG current change (%, negative = inhibition) at 10uM” value was -54.6%.
For `O=C1c2ccccc2C(=O)C1(CO)c1ccc(OC(F)F)cc1`, the “hERG current change (%, negative = inhibition) at 10uM” value is given as 18.3%.
Consider `CC(=O)Nc1sc2c(c1CN1CCN(c3ccc(F)cc3)CC1)CCCC2`, for which the “hERG current change (%, negative = inhibition) at 10uM” value is listed as -6.73%.

Source of the values: article PMC4336329 (PLoS ONE, 2015).
